Results: PubChem BioAssay AID1159580 (chemical genetic matrix, 2015)
About 2,000 (36%) of roughly 5,500 compounds were called active. Roughly 18% stayed inconclusive and do not appear here. No stated cut-off is given here; in the data, active means normalized growth mostly below about 0.91 (no sharp cut-off); inconclusive means no clear call, values can overlap the other calls; inactive means mostly above about 0.92. Some of the results follow.

Experiment: chemical genetic growth profiling, strain panel (AID 1159580);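 further: tested at 20 µM; growth read once vehicle control cultures reached saturation at 30 °C; 1 = growth at the plate median or of vehicle wells; lower values mean less growth of the strain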
Conditions: S. cerevisiae deletion strains, growth OD

Measured: normalized growth

CCCc1c(OCCCOc2ccc(OCC(=O)O)cc2)ccc(C(C)=O)c1O
inactive: locus YAL040C, strain CLN3, hits give low values 0.942 | locus YCL061C, strain MRC1 (second series), hits give low values 0.999 | locus YDR150W, strain NUM1, hits give low values 0.997 | locus YDR363W, strain ESC2, hits give low values 1.01 | locus YER002W, strain NOP16, hits give low values 1.04 | locus YMR263W, strain SAP30, hits give low values 1.01 | locus YNL175C, strain NOP13, hits give low values 0.98 | locus YNL197C, strain WHI3, hits give low values 0.987 | locus YNL224C, strain SQS1, hits give low values 0.963 | locus YNL322C, strain KRE1, hits give low values 1.01 | locus YOR083W, strain WHI5 (second series), hits give low values 0.914 | locus YPL241C, strain CIN2, hits give low values 1
